{"source": "PubChem BioAssay (NCI)", "note": "About 79,000 compounds went through this panel and 15% of them were active in at least one assay; those are over-represented in the sample as a whole. Activity calls are given as the source filed them. Cut-off read from the data, not from the text of the source: active = growth inhibition above about 70%; inactive = the rest.", "data": [{"assay": "NCI Yeast Anticancer Drug Screen. Data for the bub3 strain (AID 167)", "conditions": "S. cerevisiae bub3 mutant strain, at 50.0 µM, hits give high values", "how_it_was_run": "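Part of a panel of yeast mutants defective in DNA damage repair or cell cycle regulation. Each strain is grown with compound, and inhibition is calculated relative to solvent-treated cultures.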", "values": [{"smiles": "CC1CNC(=S)O1", "note": "(stereo not drawn)", "growth inhibition": "-32.1% (inactive)"}, {"smiles": "COc1ccccc1/C=N\\NC(C)=O", "growth inhibition": "6.05% (inactive)"}, {"smiles": "CC(C)(C)OC(=O)NCCc1ccc(N)cc1", "growth inhibition": "8.05% (inactive)"}, {"smiles": "COc1cc(-c2ccccc2)c(OC)cc1CCl", "growth inhibition": "13.7% (inactive)"}, {"smiles": "C=CCN1C(=O)c2ccccc2C1=O", "growth inhibition": "22.6% (inactive)"}, {"smiles": "CC(=O)Nc1ccc(F)c([N+](=O)[O-])c1", "growth inhibition": "-14.9% (inactive)"}, {"smiles": "O=C(CCC(=O)OCCCl)OCCCl", "growth inhibition": "9.05% (inactive)"}, {"smiles": "Cc1nc2ccc(Cl)c(Cl)c2s1", "growth inhibition": "6.65% (inactive)"}, {"smiles": "CSc1nc(=S)c2[nH]c(=S)[nH]c2[nH]1", "growth inhibition": "21.5% (inactive)"}, {"smiles": "N#CC(/C(CCCC(=O)Nc1cccc([N+](=O)[O-])c1)=N/NC(=O)c1cc2ccccc2cc1O)c1ccccc1", "note": "(stereo not drawn)", "growth inhibition": "36.8% (inactive)"}, {"smiles": "CCn1c(=O)c(C#N)c2n(CC)c3cc(C)c(C)cc3n2c1=O", "growth inhibition": "-31.3% (inactive)"}, {"smiles": "Cc1cccc(C)c1/[N+]([O-])=C/c1cccc([N+](=O)[O-])c1", "growth inhibition": "10% (inactive)"}, {"smiles": "CC(=O)CCCCO", "growth inhibition": "2.8% (inactive)"}, {"smiles": "Cc1ccc(S(=O)(=O)n2ccnc2)cc1", "growth inhibition": "11.7% (inactive)"}, {"smiles": "CCCCCCCCC(C)(C)O", "growth inhibition": "5.65% (inactive)"}, {"smiles": "Cc1ccc(C(=O)OCc2ccccc2CN2CCCCC2)cc1", "growth inhibition": "3.6% (inactive)"}, {"smiles": "COc1cc(NC(C)CCCN)c2nccc(C)c2c1", "note": "(stereo not drawn)", "growth inhibition": "-62.5% (inactive)"}, {"smiles": "N#CC(C(=O)C(=O)Nc1cccc(C(F)(F)F)c1)c1c(Cl)cccc1Cl", "note": "(stereo not drawn)", "growth inhibition": "-1.7% (inactive)"}, {"smiles": "COC(=O)[C@]1(C)CCCn2c(=O)n(-c3ccccc3)c(=O)n21", "growth inhibition": "13.8% (inactive)"}, {"smiles": "CC1(C)Cc2ccccc2C(C)(Cl)C(=O)N1", "note": "(stereo not drawn)", "growth inhibition": "-26.9% (inactive)"}, {"smiles": "CC(=O)Oc1cc(C)c(OC(C)=O)c(C)c1C", "growth inhibition": "10.3% (inactive)"}, {"smiles": "COCn1cnc2c(F)ncnc21", "growth inhibition": "-11.2% (inactive)"}, {"smiles": "CCOC(=O)N1C(c2ccccc2)N(c2ccccc2)C(c2ccccc2)N1C(=O)OCC", "note": "(stereo not drawn)", "growth inhibition": "-15.6% (inactive)"}, {"smiles": "CSC1(SC)CCCCCCCCCCC1", "growth inhibition": "-34.9% (inactive)"}, {"smiles": "COc1cc(C(O)C(CO)Oc2c(OC)cc(C3OCC4C(c5cc(OC)c(O)c(OC)c5)OCC34)cc2OC)ccc1O", "note": "(stereo not drawn)", "growth inhibition": "-6.7% (inactive)"}, {"smiles": "Oc1ccc2ccccc2c1C(c1ccccc1)N1CCOCC1", "note": "(stereo not drawn)", "growth inhibition": "-12.4% (inactive)"}, {"smiles": "C/C=C/C(=O)OCCOc1ccccc1-c1ccccc1", "growth inhibition": "25.2% (inactive)"}, {"smiles": "O=C(NCCO)c1ccc(Cl)cc1", "growth inhibition": "-32.4% (inactive)"}, {"smiles": "COc1ccc(CCN=Cc2ccc(Cl)cc2)cc1OC", "growth inhibition": "-17.1% (inactive)"}, {"smiles": "Nc1cccc(N2N=C(C(=O)O)CC2=O)c1", "growth inhibition": "-2.7% (inactive)"}, {"smiles": "CN(NC(=O)c1ccccc1)C(=O)c1ccccc1", "growth inhibition": "6.05% (inactive)"}, {"smiles": "COC(=O)[C@]1(C)CCC[C@]2(C)c3ccc(C(C)=O)cc3C(=O)C[C@@H]12", "growth inhibition": "-8.5% (inactive)"}, {"smiles": "Cc1nc(C)c(N2CCN(Cc3ccccc3)CC2)c(=O)[nH]1", "growth inhibition": "17.4% (inactive)"}, {"smiles": "OCC1OC(n2ncc3c(Nc4ccccc4)ncnc32)C(O)C1O", "note": "(stereo not drawn)", "growth inhibition": "6.9% (inactive)"}, {"smiles": "CC(O)CCNC(c1ccccc1)C(O)c1ccccc1", "note": "(stereo not drawn)", "growth inhibition": "14.6% (inactive)"}, {"smiles": "CCOP(=O)(OCC)/C(C#N)=C/c1cnc(-c2ccccc2)[nH]1", "growth inhibition": "13.4% (inactive)"}, {"smiles": "Cc1cc2ncn(C3OC(CO)C(O)C3O)c2cc1C", "note": "(stereo not drawn)", "growth inhibition": "-8.2% (inactive)"}, {"smiles": "Cc1cccc(NC(=O)CSc2nnc(Cc3ccccc3)o2)c1", "growth inhibition": "-36.7% (inactive)"}]}]}
